Data published in PubChem BioAssay AID504850 (National Center for Advancing Translational Sciences (NCATS), 2011).
The whole screen tested about 2,300 compounds, of which about 1,200 (52%) were called active. About 34% were inconclusive and are not listed. Calls follow the shape of the dose curve; as a rule, active = well fitted inhibition curve with a large enough effect; inconclusive = small, poorly fitted or top-dose-only effect, or effect the other way; inactive = no such curve, though single readings can be large or run the other way. So high a share suggests a set chosen from earlier hits. Some of the results follow.

Test: Confirmation screen for delayed death inhibitors of the malarial parasite plastid, 48 hour incubation; also: nearly all actives have a fitted effect of over 65% in size
Details: P. falciparum-infected erythrocytes, luciferase growth; series mostly up to 28.7 µM
Summary of the method: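 Erythrocytes infected with luciferase-expressing P. falciparum (2% hematocrit, 0.1% parasitemia) incubated with compounds 48 hours at 37 C, 5% CO2, in RPMI/Albumax. Growth inhibition scored as reduced luminescence after detection reagent.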
Potency is read from the fitted curve at half-maximal effect.

Q: With `CC(C)N1C/C(=C/c2ccsc2)C(=O)/C(=C/c2ccsc2)C1` as the compound, how does the Potency read?
A: The Potency was 5.01 µM (active).

Q: For `O=C(NCc1ccc2[nH]c3c(c2c1)CCCC3)c1ccc(S(=O)(=O)N2CCCC2)cc1`, which Potency is on record?
A: Its Potency is 15.8 µM (active).

Q: Which Potency does the source give for `C[C@@H]1[C@H](O)C[C@@]23COC(=O)C2=CCCC3[C@@]1(C)CCC1COC(=O)C1` (some centres undefined) here?
A: Its Potency is “inactive”.

Q: Which Potency does the source give for `Cc1ccc(NC(=O)/C(=C\c2ccc([N+](=O)[O-])cc2)NC(=O)c2ccccc2)cc1` here?
A: Its Potency is 10 µM (active).

Q: With `Cc1c(OCC(=O)NCc2cccnc2)ccc2c3c(c(=O)oc12)CCCC3` as the compound, how does the Potency read?
A: The Potency was 10 µM (active).

Q: With `O=C(NC1CCCCC1)C(c1ccncc1)N(Cc1ccccc1)C(=O)c1ccc(-c2ccccc2)[nH]1` (centres undefined) as the compound, how does the Potency read?
A: Its Potency is 4.47 µM (active).

Q: Which Potency does the source give for `COc1ccc(C)cc1-n1c(SCC(=O)Nc2cc(C)on2)nc2sc(C)c(C)c2c1=O` here?
A: Its Potency is 2.51 µM (active).

Q: For `Cc1ccc2c(c1)N(CCC(=O)NCc1ccco1)C(=O)CO2`, which Potency is on record?
A: The Potency was “inactive”.

Q: For `CCC(=O)N1CCc2cc(S(=O)(=O)N3CCCCCC3)ccc21`, which Potency is on record?
A: Its Potency is 12.6 µM (active).

Q: With `OC(CN1C2=NCCN2c2ccccc21)c1ccc2c(c1)OCO2` (centres undefined) as the compound, how does the Potency read?
A: Its Potency is 5.01 µM (active).

Q: With `CC1CCC(NC(=O)CN(C)S(=O)(=O)c2ccc3c(c2)c(=O)n(C)c(=O)n3C)CC1` (centres undefined) as the compound, how does the Potency read?
A: Its Potency is 10 µM (active).

Q: With `O=C1CN(C(=O)c2ccc(Cl)c(S(=O)(=O)N3CCc4ccccc43)c2)c2ccccc2N1` as the compound, how does the Potency read?
A: Its Potency is 12.6 µM (active).

Q: For `Cc1sc(NC(=O)c2c(F)cccc2F)nc1-c1ccccc1`, which Potency is on record?
A: Its Potency is “inactive”.

Q: Which Potency does the source give for `COc1ccc2c(c1OC)C(=O)OC2Nc1nc(-c2ccccc2)cs1` (centres undefined) here?
A: The Potency was 10 µM (active).

Q: Which Potency does the source give for `CCCNC(=O)c1ccc(S(=O)(=O)c2ccc(OC)cc2)c([N+](=O)[O-])c1` here?
A: The Potency was 7.94 µM (active).

Q: With `CC1CCN(CCNC(=O)C2CCN(S(=O)(=O)c3cccc4nsnc34)CC2)CC1` as the compound, how does the Potency read?
A: Its Potency is 14.1 µM (active).

Q: For `CC(=O)N1CCc2cc(S(=O)(=O)NCCC(=O)N3CCN(c4ccccn4)CC3)ccc21`, which Potency is on record?
A: Its Potency is 11.2 µM (active).

Q: For `CC1S/C(=N/N=C/c2ccco2)N(Cc2ccccc2)C1=O` (centres undefined), which Potency is on record?
A: The Potency was “inactive”.

Q: For `CCC1CN(C(=O)N2CCC(C(=O)NCc3cccc(OC)c3OC)CC2)c2cc(C)ccc2O1` (centres undefined), which Potency is on record?
A: The Potency was 12.6 µM (active).

Q: Which Potency does the source give for `O=C(COC(=O)c1ccc(F)c(S(=O)(=O)N2CCOCC2)c1)Nc1ccc2[nH]c(=O)[nH]c2c1` here?
A: The Potency was “inactive”.

Q: For `COC(=O)c1ccc(NC(=O)c2cccc(NC(=O)c3ccccc3)c2)cc1`, which Potency is on record?
A: Its Potency is 8.91 µM (active).

Q: Which Potency does the source give for `Cc1ccccc1OCC(=O)NCCC1=CCCCC1` here?
A: The Potency was “inactive”.

Q: For `COc1ccc(C(c2c(C)n(C)n(-c3ccccc3)c2=O)c2c(C)n(C)n(-c3ccccc3)c2=O)cc1`, which Potency is on record?
A: Its Potency is 14.1 µM (active).

Q: Which Potency does the source give for `CCOc1ccc(/C=C2\SC(=S)N(C(C(=O)O)c3ccccc3)C2=O)cc1OC` (centres undefined) here?
A: The Potency was “inactive”.

Q: With `O=C(/C=C/c1ccccc1O)c1ccco1` as the compound, how does the Potency read?
A: The Potency was “inactive”.

Q: For `COc1ccc2nc3oc(C(=O)NCc4cccs4)cc3cc2c1`, which Potency is on record?
A: Its Potency is 3.55 µM (active).

Q: Which Potency does the source give for `Cc1[nH]c(=O)c(C(=O)/C=C/c2ccccc2F)c2c1CCCC2` here?
A: The Potency was 7.08 µM (active).

Q: With `CCNc1ccc(Br)cc(C(=O)/C=C/c2c(Cl)cccc2Cl)c1=O` as the compound, how does the Potency read?
A: The Potency was 10 µM (active).

Q: For `CCc1nc(SCC(=O)Nc2ccc(N(C)C)cc2)n[nH]1`, which Potency is on record?
A: Its Potency is “inactive”.

Q: For `COc1cc(OC)c2c(-c3cccc(-c4cccc(N)c4)c3)cc(=O)oc2c1`, which Potency is on record?
A: Its Potency is 10 µM (active).

Q: For `O=C(N/N=C/c1ccc([N+](=O)[O-])cc1)c1cccc(N2CCCC2=O)c1`, which Potency is on record?
A: Its Potency is 11.2 µM (active).

Q: Which Potency does the source give for `CC(=O)N1CCSc2ccc(S(=O)(=O)Nc3ccc(C)cc3)cc21` here?
A: The Potency was 10 µM (active).

Q: With `CC[C@H]1OC(=O)[C@H](C)[C@@H](O[C@H]2C[C@@](C)(OC)[C@@H](O)[C@H](C)O2)[C@H](C)[C@@H](O[C@@H]2O[C@H](C)C[C@H](N(C)C)[C@H]2O)[C@](C)(O)C[C@@H](C)CN(C)[C@H](C)[C@@H](O)[C@]1(C)O` as the compound, how does the Potency read?
A: Its Potency is 14.1 µM (active).

Q: Which Potency does the source give for `Cc1c(CC(=O)N2C[C@H]3C[C@@H](C2)c2cccc(=O)n2C3)c(=O)oc2cc3occ(C(C)(C)C)c3cc12` here?
A: The Potency was 12.6 µM (active).

Q: For `Cc1nn(C(C)C(=O)NCCCc2ccccc2)c(=O)c2nn(-c3ccccc3)c(C)c12` (centres undefined), which Potency is on record?
A: The Potency was 12.6 µM (active).

Q: With `CC1=NCCN1CCNC(=O)Nc1ccc(F)cc1` as the compound, how does the Potency read?
A: Its Potency is “inactive”.

Q: Which Potency does the source give for `CC(C)(C)c1ccc(C(=O)Nc2sc3c(c2C(=O)O)CCC3)cc1` here?
A: Its Potency is 11.2 µM (active).

Q: With `COc1ccc2c(CC(=O)OCC(=O)Nc3cccc(S(N)(=O)=O)c3)coc2c1` as the compound, how does the Potency read?
A: Its Potency is “inactive”.

Q: For `COc1ccc(C)cc1S(=O)(=O)N1CCN(S(=O)(=O)c2cc(C(=O)O)ccc2C)CC1`, which Potency is on record?
A: The Potency was 11.2 µM (active).

Q: Which Potency does the source give for `COc1nc(NC(=O)c2ccc(F)cc2)nc(OC)c1-c1ccccc1` here?
A: The Potency was 12.6 µM (active).

Q: For `CCOc1ccc2c(c1)C(c1ccccc1)=NNC(c1ccccc1)=N2`, which Potency is on record?
A: The Potency was 12.6 µM (active).

Q: With `COc1ccc(C)cc1NC(=O)C1CCN(S(=O)(=O)c2ccc3c(c2)NC(=O)CO3)CC1` as the compound, how does the Potency read?
A: The Potency was 12.6 µM (active).

Q: For `Cc1cc(C)nc(SCc2nnc(SCC(=O)Nc3nc(-c4ccccc4)cs3)n2C)n1`, which Potency is on record?
A: The Potency was 14.1 µM (active).

Q: For `CC[C@H]1OC(=O)[C@H](C)[C@@H](O[C@H]2C[C@@](C)(OC)[C@@H](O)[C@H](C)O2)C(C)[C@@H](O[C@@H]2O[C@H](C)C[C@H](N(C)C)[C@@H]2O)[C@](C)(OC)C[C@@H](C)C(=O)[C@H](C)[C@@H](O)[C@]1(C)O` (some centres undefined), which Potency is on record?
A: Its Potency is “inactive”.

Q: For `CC(=O)N(C)C1=C(N2CCOCC2)C(=O)c2ccccc2C1=O`, which Potency is on record?
A: The Potency was 0.631 µM (active).

Q: Which Potency does the source give for `OC(c1ccccc1)(c1ccccc1)C1CCN(C(=S)NCCc2ccccc2)CC1` here?
A: The Potency was 11.2 µM (active).

Q: With `COC(=O)c1ccc(COc2ccccc2/C=N/O)o1` as the compound, how does the Potency read?
A: Its Potency is “inactive”.

Q: For `CCCN1CCc2c(sc3nc(SCC)n(-c4ccccc4)c(=O)c23)C1`, which Potency is on record?
A: Its Potency is 1.78 µM (active).

Q: With `Cc1ccc(Nc2cc(C)c3ccc(O)cc3n2)cc1C` as the compound, how does the Potency read?
A: The Potency was 0.224 µM (active).

Q: Which Potency does the source give for `CCCSCCCNC(=O)c1ccccc1NC(=O)C1=CSCCO1` here?
A: Its Potency is 12.6 µM (active).

Q: Which Potency does the source give for `CC(C)CC1c2[nH]c3ccccc3c2CCN1CCCn1cccn1` (centres undefined) here?
A: The Potency was 12.6 µM (active).

Q: For `CC(C)=N/N=C1/NC(=O)C(Cc2ccccc2)S1` (centres undefined), which Potency is on record?
A: The Potency was 11.2 µM (active).

Q: Which Potency does the source give for `O=C(COC(=O)c1c2c(nc3ccccc13)CCN(Cc1ccccc1)C2)Nc1c(F)cccc1F` here?
A: Its Potency is 6.31 µM (active).

Q: With `COc1ccccc1-c1cc(C(=O)N/N=C/c2sccc2C)c2ccccc2n1` as the compound, how does the Potency read?
A: The Potency was 3.98 µM (active).
